In PubChem BioAssay one finds z-score and composite z-score data, which are given here for 35 compounds.

Each structure is given as a SMILES string.

Test system in one test: not listed separately
Nature of the test: JC-1 mitochondrial potential readout, lung cancer cells – cell-based, A549, JC-1 fluorescence, basal, 24 h, 100 nL, profiling panel (AID 1138).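 Further: A549 lung adenocarcinoma cells under basal conditions with no added stimulus; test concentration not given here.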 As to conditions: higher = more signal.
Compound `O=C(NCc1ccccc1)[C@]1(Cc2ccccc2)N=C(c2ccc(OCCCO)cc2)O[C@@H]1c1ccccc1` showed a z-score of 2.

As for `C=C(C(=O)CC[C@H](OC(=O)c1cccnc1)c1ccc(OCCO)cc1)C(C)C`, the z-score worked out at 0.531.

Take `O=C(O)[C@@]1(Cc2ccccc2)COC(c2ccc(OCCCO)cc2)=N1`: the z-score amounted to 0.315.

Compound `CCOC(=O)C1=CC[C@@H](c2cccc(Br)c2)N(S(=O)(=O)c2ccc(C)cc2)[C@H]1c1ccc([N+](=O)[O-])cc1` displayed a z-score of 1.99.

`CN(C)C(=O)[C@@]1(CCC(=O)OC(C)(C)C)COC(c2ccc(OCCCO)cc2)=N1` returned a z-score of -0.191.

Compound `O=C1O[C@H](c2ccccc2)[C@H](c2ccccc2)N2[C@H]1[C@@H](C(=O)N1CCN(c3ncccn3)CC1)[C@]1(C(=O)Nc3ccc(C#CCCO)cc31)[C@H]2c1ccc(OCCO)cc1` returned a z-score of -0.756.

For `COC(=O)[C@@]1(Cc2ccccc2)[C@H]2c3cc(C(=O)N4CCCC4)n(CCO)c3C[C@H]2CN1C(=O)c1ccccc1`, the z-score stood at 0.841.

The test system of the next test is Lefty1. The test can be described thus: Lefty1 protein binding to printed compounds – biochemical, small-molecule microarray, 635/667 nm fluorescence, primary screen (AID 1139). The note with it: fluorescence 635/667, higher = more signal.
`CC(C)NC(=O)[C@@H]1c2ccccc2C(=O)N(Cc2cc(C(F)(F)F)cc(C(F)(F)F)c2)[C@H]1c1ccc(CO)cc1` gave a composite z-score of 0.312.

As to `O=C(CS)NCCCCCNC(=O)[C@@H]1C[C@@H]2C(=O)N3CCC[C@H]3C(=O)N2[C@@H]1c1ccc(O)cc1`, the composite z-score was -0.0581.

Regarding `CCCCC=C[C@@H](NC(=O)CCc1ccccc1)c1ccccc1`, the composite z-score is -0.0782.

The compound `COCCOC(=O)N1C(=O)[C@@]2(c3cc(C#Cc4ccc(OC)cc4)ccc31)[C@H](C(=O)N1CCc3cc(OC)c(OC)cc3C1)[C@H]1C(=O)O[C@H](c3ccccc3)[C@H](c3ccccc3)N1[C@@H]2c1ccc(OCCO)cc1` showed a composite z-score of 0.88.

`OCc1ccc(-c2cc[n+](Cc3cccc(OC(F)(F)F)c3)cc2)cc1` gave a composite z-score of 1.47.

For the compound `O=C(Nc1cc(Br)ccc1C(=O)NCc1cccc(O)c1)c1ccccc1`, the composite z-score is -0.241.

`COC(=O)c1ccc(OC)c(/C=C\CC(CCc2ccccc2)OC(C)=O)c1` (configuration not stated) registered a composite z-score of 0.222.

With `O=C1C[C@@](C(=O)O)(c2ccc([N+](=O)[O-])cc2)[C@@H](c2ccc(CO)cc2)N1CC12CC3CC(CC(C3)C1)C2`, the composite z-score is 0.43.

In the case of `CO[C@H]1O[C@H](CO)[C@@H](OC(=O)Nc2cccc(F)c2)[C@H](OC(=O)Nc2ccc3c(c2)OCO3)[C@H]1OC(=O)Nc1ccc2c(c1)OCO2`, the composite z-score was 0.9.

In turn, `COc1ccc([Si](C)(C)[C@H]2[C@H](CCO)O[C@@]3(C(=O)N(Cc4cccc(N5CCOC5=O)c4)c4ccccc43)[C@@H]2C)cc1` returned a composite z-score of 0.729.

As to `COC(=O)C(CC#Cc1ccc2c(c1)[C@]1(C(=O)N2)[C@H](c2ccccc2OCCO)N2[C@H](c3ccccc3)[C@H](c3ccccc3)OC(=O)[C@H]2[C@@H]1C(=O)Nc1nc2ccccc2s1)C(=O)OC`, the composite z-score was determined as 0.9.

`CCOC(=O)C[C@H]1[C@H](OC(=O)Cc2ccc3c(c2)OCO3)[C@@H](NC(=O)c2ccccc2)c2cc(OCCCO)ccc2N1C(=O)c1ccc2ccccc2n1` returned a composite z-score of 0.447.

Compound `Cc1ccc(S[C@]2(C(=O)NCc3ccccc3)CC(=O)N(C3Cc4ccccc4C3)[C@@H]2c2ccc(CO)cc2I)cc1` returned a composite z-score of -0.582.

In turn, `CC(C)C(CO)N1C(=O)[C@@H]2[C@H]3C(=O)OCC=C[C@H]3OC23C=CCN(CCN2CCOCC2)C(=O)[C@@H]13` (some centres not stated) gave a composite z-score of 0.817.

`C=CCOC(=O)[C@@H]1[C@H]2C(=O)O[C@H](c3ccccc3)[C@H](c3ccccc3)N2[C@H](c2ccc(OCCOC(=O)[C@H]3C[C@H]4C(=O)N[C@@H](Cc5ccccc5)C(=O)N4[C@H]3c3cccc(OCCO)c3)cc2)[C@@]12C(=O)Nc1ccc(I)cc12`: the composite z-score came out at 1.33.

In turn, `CCOC(=O)C[C@H]1[C@H](OC(=O)c2ccccc2-c2ccccc2)[C@@H](NC(=O)c2ccccc2)c2cc(OCCCO)ccc2N1C(=O)Cc1ccc(OC)cc1` had a composite z-score of -0.018.

With `NCCCCCCNC(=O)[C@H]1C[C@H]2C(=O)N3CCC[C@H]3C(=O)N2[C@H]1c1ccc(O)cc1`, the composite z-score is 0.918.

As for `COC(=O)[C@@]1(Cc2ccc(F)cc2)[C@H]2c3cc(C(=O)N4CCCC4)n(Cc4ccccc4)c3C[C@H]2CN1C(=O)c1ccccc1`, the composite z-score was -0.0042.

`COC(=O)[C@@]1(Cc2ccccc2)[C@H]2c3cc(C(=O)N(C)C)n(Cc4ccccn4)c3C[C@H]2CN1C(=O)c1ccccc1` showed a composite z-score of -0.225.

Compound `O=C1c2ccccc2[C@](Cc2ccccc2I)(C(=O)NCC(F)(F)F)[C@H](c2ccc(CO)cc2)N1Cc1ccccc1` yielded a composite z-score of 0.343.

`O=C1NC(=O)C2C1C=CC(C(O)c1ccc3c(c1)OCO3)N2Nc1ccc(Cl)cc1Cl` (configuration not stated) came in with a composite z-score of 0.194.

`COCCOC(=O)N1C(=O)[C@@]2(c3cc(C#CCCO)ccc31)[C@H](c1ccc(OCCO)cc1)N1[C@H](c3ccccc3)[C@H](c3ccccc3)OC(=O)[C@H]1[C@@H]2C(=O)N1CCc2cc(OC)c(OC)cc2C1`: the composite z-score is 1.08.

In turn, `CC(C)c1ccc(NN2C(C(O)c3cccs3)C=CC3C(=O)N(c4ccccc4)C(=O)C32)cc1` (configuration not stated) gave a composite z-score of 0.0247.

In the case of `C#CCNS(=O)(=O)N(C)C`, the composite z-score is 0.643.

Consider `C=CC[C@]1(C(=O)N(C)C)N=C(c2ccc(OCCCO)cc2)O[C@H]1c1ccccc1`, for which the composite z-score came to 0.457.

The compound `C[C@@H]1ON(c2ccccc2)[C@H](c2ccccc2)[C@H]1C(=O)N1C(=O)OC[C@H]1Cc1ccccc1` returned a composite z-score of 0.675.

For `COc1ccc([Si](C)(C)[C@H]2[C@H](CC(=O)N3CCC[C@H]3CO)O[C@@]3(C(=O)N(Cc4ccc(N5C(=O)c6cccc7cccc5c67)cc4)c4ccccc43)[C@@H]2C)cc1`, the composite z-score amounted to 1.48.

`COCC1=C([C@H](O)CCc2ccccc2)[C@H](CO)[C@@H]2C(=O)N(C)C(=O)[C@@H]2C1` returned a composite z-score of 0.388.

`O=C(NCc1ccccc1)[C@]1(Cc2ccccc2)N=C(c2ccc(OCCCO)cc2)O[C@@H]1c1ccccc1` displayed a composite z-score of -0.501.

Take `C=C(C(=O)CC[C@H](OC(=O)c1cccnc1)c1ccc(OCCO)cc1)C(C)C`: the composite z-score came to 1.31.

Consider `O=C(O)[C@@]1(Cc2ccccc2)COC(c2ccc(OCCCO)cc2)=N1`, for which the composite z-score was -1.18.

The compound `CCOC(=O)C1=CC[C@@H](c2cccc(Br)c2)N(S(=O)(=O)c2ccc(C)cc2)[C@H]1c1ccc([N+](=O)[O-])cc1` came in with a composite z-score of 0.726.

`CN(C)C(=O)[C@@]1(CCC(=O)OC(C)(C)C)COC(c2ccc(OCCCO)cc2)=N1` returned a composite z-score of -0.235.

On to `O=C1O[C@H](c2ccccc2)[C@H](c2ccccc2)N2[C@H]1[C@@H](C(=O)N1CCN(c3ncccn3)CC1)[C@]1(C(=O)Nc3ccc(C#CCCO)cc31)[C@H]2c1ccc(OCCO)cc1`, for which the composite z-score was 1.57.

`COC(=O)[C@@]1(Cc2ccccc2)[C@H]2c3cc(C(=O)N4CCCC4)n(CCO)c3C[C@H]2CN1C(=O)c1ccccc1` had a composite z-score of -0.493.
